The values that follow come from PubChem BioAssay (NCATS).

Where “and” joins values, the source holds several entries; their conditions need not be identical. Equal entries are not always repeated. Inconclusive results are not listed. Calls of active or inactive are those of the source. Unless noted, calls follow the shape of the full dose curve.

A short description of assay [1]: Cell Viability - NIH 3T3 (AID 541; active = well fitted curve in the direction sought with a large enough effect; an effect the other way counts as inactive or inconclusive;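 also: cells exposed to compound for 40 hours; plate controls were DMSO alone for no effect and tamoxifen positive control for full effect; nearly all actives have a fitted effect of over 25% in size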). The settings on record: NIH 3T3 cell viability, qHTS; activity change, negative = cytotoxicity: at 92.2 µM (top of the series). Put shortly:
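qHTS format; 40 hr compound exposure, 37 °C; CellTiter-Glo luminescence (cellular ATP) read-out after 20 min at RT. Decrease in ATP = cytotoxicity; AC50 from standard Hill fit.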
(In general: Quantitative high-throughput screening tests each substance at several concentrations.)

The target in assay [2] is Estrogen receptor (Homo sapiens) (UniProt P03372). Put plainly: qHTS assay for small molecule antagonists of estrogen receptor alpha signaling (AID 588513; active = well fitted curve in the direction sought with a large enough effect in the signal ratio, with a control signal flat, not every such curve was filed as active; the % refers to the signal ratio; also: % is scaled to controls: 0 for no effect and ±100 for the full control effect). Put shortly: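 ER-alpha-UAS-bla GripTite HEK 293 cells in 2% charcoal/dextran-treated FBS medium; compounds titrated (1:2, duplicate), then stimulated with 0.5 nM 17-beta-estradiol for 18 h at 37C. CCF4 beta-lactamase fluorescence; Hill-fit IC50 and efficacy.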
Estrogen receptor (Homo sapiens), sequence (P03372 whole entry, looked up): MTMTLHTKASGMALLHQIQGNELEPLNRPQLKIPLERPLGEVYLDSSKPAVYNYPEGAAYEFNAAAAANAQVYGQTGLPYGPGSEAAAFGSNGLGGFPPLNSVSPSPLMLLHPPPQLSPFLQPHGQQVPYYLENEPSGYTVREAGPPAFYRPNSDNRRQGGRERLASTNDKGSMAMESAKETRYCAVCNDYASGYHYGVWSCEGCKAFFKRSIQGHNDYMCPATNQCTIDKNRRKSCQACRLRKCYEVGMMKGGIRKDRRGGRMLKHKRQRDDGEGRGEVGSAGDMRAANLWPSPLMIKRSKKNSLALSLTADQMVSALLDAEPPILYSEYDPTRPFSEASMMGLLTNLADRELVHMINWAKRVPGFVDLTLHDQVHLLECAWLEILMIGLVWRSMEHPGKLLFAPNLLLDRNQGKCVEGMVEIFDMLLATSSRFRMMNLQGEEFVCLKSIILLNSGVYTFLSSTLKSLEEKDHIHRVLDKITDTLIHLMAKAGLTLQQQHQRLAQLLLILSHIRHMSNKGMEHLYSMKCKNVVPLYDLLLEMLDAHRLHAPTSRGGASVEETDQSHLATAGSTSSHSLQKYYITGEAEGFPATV

In assay [3] the target is Glucocorticoid receptor (Homo sapiens) (UniProt P04150). Put plainly: qHTS assay for small molecule agonists of glucocorticoid receptor signaling (AID 588532; active = well fitted curve in the direction sought with a large enough effect in the signal ratio, with a control signal flat; the % refers to the signal ratio;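 also: 100% = dexamethasone at 0.1 µM and 0% = DMSO only wells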). To be noted: HeLa MMTV-bla, beta-lactamase ratio, agonist, 18 h; stronger effect = higher value; percent of dexamethasone control, DMSO zero. The essentials: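 MMTV-bla HeLa beta-lactamase reporter cells in 1% charcoal/dextran FBS medium, compounds up to 92 uM for 18 h at 37 C, CCF4 readout; normalized to 0.1 uM dexamethasone (100%), EC50 and efficacy from Hill fits.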
Glucocorticoid receptor (Homo sapiens), sequence (P04150 whole entry, looked up): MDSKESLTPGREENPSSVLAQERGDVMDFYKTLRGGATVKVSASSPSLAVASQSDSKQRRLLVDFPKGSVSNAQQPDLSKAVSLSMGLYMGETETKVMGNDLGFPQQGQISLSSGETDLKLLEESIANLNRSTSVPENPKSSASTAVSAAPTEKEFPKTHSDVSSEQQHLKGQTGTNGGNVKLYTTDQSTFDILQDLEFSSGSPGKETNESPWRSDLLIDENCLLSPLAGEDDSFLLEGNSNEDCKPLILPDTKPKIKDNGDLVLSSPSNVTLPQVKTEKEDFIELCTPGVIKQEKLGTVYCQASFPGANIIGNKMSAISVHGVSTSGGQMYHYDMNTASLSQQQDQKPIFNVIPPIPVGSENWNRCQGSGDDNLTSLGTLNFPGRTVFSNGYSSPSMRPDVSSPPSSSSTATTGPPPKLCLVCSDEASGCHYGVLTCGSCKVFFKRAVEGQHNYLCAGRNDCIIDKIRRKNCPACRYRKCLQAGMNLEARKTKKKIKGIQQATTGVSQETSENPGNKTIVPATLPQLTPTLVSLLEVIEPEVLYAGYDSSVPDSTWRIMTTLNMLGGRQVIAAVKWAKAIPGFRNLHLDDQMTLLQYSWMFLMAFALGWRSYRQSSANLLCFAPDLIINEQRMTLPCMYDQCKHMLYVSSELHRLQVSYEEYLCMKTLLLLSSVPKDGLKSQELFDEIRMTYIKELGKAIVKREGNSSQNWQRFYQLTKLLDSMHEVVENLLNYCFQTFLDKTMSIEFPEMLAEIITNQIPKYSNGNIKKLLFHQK

Assay [4] has the same target. Put plainly: qHTS assay for small molecule antagonists of glucocorticoid receptor signaling (AID 588533; active = well fitted inhibition curve with a large enough effect in the signal ratio, with a control signal flat, not every such curve was filed as active; the % refers to the signal ratio;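 also: cells stimulated with 2 nM dexamethasone as agonist; % is scaled to controls: 0 for no effect and ±100 for the full control effect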). The essentials: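 Antagonist-mode qHTS: compound titrations added to GRE-bla HeLa cells, then dexamethasone 2 nM final; 18 h, 37 C. CCF4 FRET fluorescence normalized to dexamethasone and DMSO; IC50 from Hill fit.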
The target of assay [5] is Peroxisome proliferator-activated receptor delta (Homo sapiens) (UniProt Q03181). Kind of assay: qHTS assay for small molecule agonists of peroxisome proliferator-activated receptor delta signaling (AID 588534).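 Also: 0% = DMSO basal wells and 100% = positive control agonist at 10 µM.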 The essentials:
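Titration series tested in agonist mode on beta-lactamase reporter cells; 18 hrs at 37 C after a 5 hr pre-incubation. Readout: CCF4 fluorescence, 2 hrs RT. Hill equation gives EC50 and maximal response.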

Assay [6] is described as follows: qHTS assay for small molecule antagonists of peroxisome proliferator-activated receptor delta signaling (AID 588535; active = well fitted inhibition curve with a large enough effect in the signal ratio, with a control signal flat, not every such curve was filed as active; the % refers to the signal ratio;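 as to max response: cells co-treated with a PPAR-delta agonist as stimulator during compound exposure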). The settings on record: HEK293T PPARd-UAS-bla, beta-lactamase FRET ratio, 18 h; 460 nm channel. The essentials:
(§1)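 Beta-lactamase reporter read-out (405 nm excitation, 460/530 nm emission) after CCF4 loading for 2 hrs at RT. HEK293T PPAR-delta-UAS-bla cells, 2% charcoal/dextran FBS, compounds for 18 hrs at 37 C. Hill fit gave IC50 and efficacy.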

Assay [7] addresses Peroxisome proliferator-activated receptor delta (Homo sapiens) (UniProt Q03181). The description is as above. The essentials:
as §1

The target in assay [8] is Peroxisome proliferator-activated receptor gamma (Homo sapiens) (UniProt P37231). Kind of assay: qHTS assay for small molecule agonists of peroxisome proliferator-activated receptor gamma signaling (AID 588536; active = well fitted curve in the direction sought with a large enough effect in the signal ratio, with a control signal flat, not every such curve was filed as active; the % refers to the signal ratio;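 also: 0% = DMSO basal wells and 100% = rosiglitazone at 2 µM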). Put shortly: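 This is an agonist-mode beta-lactamase reporter assay in HEK293 PPAR-gamma-UAS-bla cells with 1% charcoal/dextran FBS. Compound titrations ran 16 h at 37 C before CCF4 detection. EC50 and efficacy are Hill fits scaled to 2 uM rosiglitazone (100%) and DMSO basal.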
Peroxisome proliferator-activated receptor gamma (Homo sapiens), sequence (P37231 whole entry, looked up): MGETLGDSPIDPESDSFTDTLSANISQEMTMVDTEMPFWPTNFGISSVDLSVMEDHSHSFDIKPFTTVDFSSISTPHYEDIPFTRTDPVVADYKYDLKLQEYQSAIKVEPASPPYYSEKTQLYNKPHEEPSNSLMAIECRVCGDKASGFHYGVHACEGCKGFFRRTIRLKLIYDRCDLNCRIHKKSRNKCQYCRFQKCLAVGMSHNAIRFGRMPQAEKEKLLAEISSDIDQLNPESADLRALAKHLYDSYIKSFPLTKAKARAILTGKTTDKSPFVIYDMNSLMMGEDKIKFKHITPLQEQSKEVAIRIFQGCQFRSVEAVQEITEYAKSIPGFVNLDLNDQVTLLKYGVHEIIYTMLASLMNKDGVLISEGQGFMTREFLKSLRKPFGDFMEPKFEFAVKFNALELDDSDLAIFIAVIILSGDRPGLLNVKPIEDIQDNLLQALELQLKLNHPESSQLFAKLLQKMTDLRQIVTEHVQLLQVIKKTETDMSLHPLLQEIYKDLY

The target in assay [9] is Thyroid hormone receptor beta (Homo sapiens) (UniProt P10828). Put plainly: qHTS assay for small molecule agonists of thyroid hormone receptor beta signaling (AID 588545).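 Also: 0% = DMSO only and 100% = 10 nM T3.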 The essentials: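 Efficacy and EC50 values derive from Hill fits of qHTS titration data, normalized to 10 nM T3 and DMSO-only wells. HEK 293 reporter cells were stimulated for 18 hrs at 37 C, with beta-lactamase activity measured by CCF4 fluorescence.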
Thyroid hormone receptor beta (Homo sapiens), sequence (P10828 whole entry, looked up): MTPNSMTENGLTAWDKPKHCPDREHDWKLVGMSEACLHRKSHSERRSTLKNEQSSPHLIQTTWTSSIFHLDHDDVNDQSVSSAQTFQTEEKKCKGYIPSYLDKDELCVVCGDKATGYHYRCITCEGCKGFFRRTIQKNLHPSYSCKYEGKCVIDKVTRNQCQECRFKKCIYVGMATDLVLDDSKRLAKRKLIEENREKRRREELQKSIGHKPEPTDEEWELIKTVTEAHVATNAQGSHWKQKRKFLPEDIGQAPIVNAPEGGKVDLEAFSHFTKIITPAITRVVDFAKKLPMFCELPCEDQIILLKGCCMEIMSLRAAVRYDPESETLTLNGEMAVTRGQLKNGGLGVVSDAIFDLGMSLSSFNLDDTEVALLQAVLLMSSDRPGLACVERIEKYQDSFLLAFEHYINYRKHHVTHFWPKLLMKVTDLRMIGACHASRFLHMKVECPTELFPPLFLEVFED

Assay [10] has the same target. Put plainly: qHTS assay for small molecule antagonists of thyroid hormone receptor beta signaling (AID 588547; active = well fitted inhibition curve with a large enough effect in the signal ratio, with a control signal flat, not every such curve was filed as active; the % refers to the signal ratio;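 also: cells stimulated with 0.4 nM T3 agonist during compound exposure; % is scaled to controls: 0 for no effect and ±100 for the full control effect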). To be noted: TR-UAS-bla HEK293, beta-lactamase ratio, antagonist mode, 18 h. The essentials: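 TR-UAS-bla GripTite HEK293 cells in 2% charcoal/dextran FBS medium; compounds 0.59 nM to 92 uM with T3 at 0.4nM final, 18 h at 37 C. Beta-lactamase read by CCF4 fluorescence (460/530 nm); Hill fits gave IC50 and efficacy.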

Assay [11] can be described thus: qHTS assay for small molecule activators of the nuclear factor-kappa B (NF-kB) signaling pathway (AID 651749; active = well fitted activation curve with a large enough effect in the signal ratio; the % refers to the signal ratio; also: % of control where 0% means no effect). The settings on record: NF-kB-bla ME-180 cells, beta-lactamase FRET ratio, 16 h; stronger effect = higher value. Put shortly:
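NF-kB-bla ME-180 cells, 2,000/well; 23 nL compound or DMSO pinned; 16 hr, 37C/5% CO2; beta-lactamase FRET read-out.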

The target of assay [12] is Tumor necrosis factor (Homo sapiens) (UniProt P01375). Put plainly: qHTS assay to identify small molecules that stimulate Tumor Necrosis Factor-alpha (TNF-alpha) secretion (AID 651757; active = well fitted curve in the direction sought with a large enough effect in the signal ratio; the % refers to the signal ratio; also: 0% is about no effect). The essentials: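 THP-1 cells, 3000/well; compound 17 hrs, 37 C; add cryptate/XL665 anti-TNF-alpha antibody pair; 3 hr RT; TR-FRET (HTRF) read of secreted TNF-alpha. Quantitative HTS format.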
Tumor necrosis factor (Homo sapiens), sequence (P01375 whole entry, looked up): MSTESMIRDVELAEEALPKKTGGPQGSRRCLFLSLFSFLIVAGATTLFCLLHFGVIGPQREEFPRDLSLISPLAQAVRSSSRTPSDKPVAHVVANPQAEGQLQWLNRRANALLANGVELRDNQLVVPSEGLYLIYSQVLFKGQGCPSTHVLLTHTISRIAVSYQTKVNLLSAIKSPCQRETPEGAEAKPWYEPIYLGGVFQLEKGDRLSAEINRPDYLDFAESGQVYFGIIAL

A short description of assay [13]: qHTS assay for environmental chemicals that activate the Aryl hydrocarbon Receptor (AhR) signaling pathway (AID 651777; active = well fitted curve in the direction sought with a large enough effect; an effect the other way counts as inactive or inconclusive; also: % of control where 0% means no effect; nearly all actives have a fitted effect of over 15% in size). The settings on record: 1A2-DRE human hepatoma cells, luciferase, 24 h; activation: stronger effect = higher value. The essentials: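 Following a 24 hr incubation with test chemicals at 37 C and 5% CO2, 1A2-DRE human hepatoma cells received One-Glo reagent; after 30 min at room temperature, luciferase output reflected CYP1A2 induction via AhR.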

Assay [14] in a line: qHTS assay for small molecule agonists of the antioxidant response element (ARE) signaling pathway measured by Nrf2-dependant transcriptional activity (AID 720636; active = well fitted curve in the direction sought with a large enough effect in the repeat runs; an effect the other way counts as inactive or inconclusive;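 also: HepG2 cells with an ARE-driven luciferase reporter; % of control where 0% means no effect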). The essentials:
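ONE-Glo luminescence, read 30 min after reagent addition at room temperature, reflected ARE reporter activity in HepG2 cells that had been incubated with compound for 16 hr at 37 C in 1% dialyzed FBS.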

The target in assay [15] is Peroxisome proliferator-activated receptor gamma (Homo sapiens) (UniProt P37231). Kind of assay: qHTS assay for small molecule antagonists of peroxisome proliferator-activated receptor gamma signaling (AID 588537; active = well fitted inhibition curve with a large enough effect in the signal ratio, with a control signal flat, not every such curve was filed as active; the % refers to the signal ratio;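 also: reporter cells co-stimulated with 50 nM rosiglitazone agonist during compound treatment; % of control where 0% means no effect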). The essentials:
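Read-out: CCF4 fluorescence (ex 405, em 460/530 nm) after 2 h at RT. Cells were HEK293 carrying a UAS-bla reporter and treated 16 h at 37 C with compound plus rosiglitazone (50 nM final). Normalized to rosiglitazone and DMSO.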

Assay [16] in a line: qHTS assay for small molecule disruptors of the mitochondrial membrane potential - 5 hr assay (AID 651755). Also: % is scaled to controls: 0 for no effect and ±100 for the full control effect; nearly all actives have a fitted effect of over 40% in size. Put shortly: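 Read-out: ratiometric Mito-MPS fluorescence, green monomer (ex 490/em 535) vs red mitochondrial aggregate (ex 540/em 590). HepG2 cells treated 5 hr at 37C before 30 min dye loading.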
A short description of assay [17]: qHTS assay to identify small molecules that stimulate interleukin-8 (IL-8) secretion (AID 651758; active = well fitted activation curve with a large enough effect in the signal ratio; the % refers to the signal ratio; also: 0% is about no effect). The essentials: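 Compounds are added to THP-1 cells (2000 per well) and left 16 hrs at 37 C. A labeled anti-IL-8 antibody pair is then added, and IL-8 secretion is measured by time-resolved FRET after 1-3 hrs at room temperature.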
Assay [18] addresses Nuclear receptor ROR-gamma (Homo sapiens) (UniProt P51449). Kind of assay: qHTS assay for small molecule antagonists of the retinoid-related orphan receptor gamma (ROR-gamma) signaling pathway (AID 651802; active = well fitted curve in the direction sought with a large enough effect; an effect the other way counts as inactive or inconclusive;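 also: CHO cells with doxycycline-induced ROR-gamma expression; luciferase reporter luminescence driven by ROR response element; % is scaled to controls: 0 for no effect and ±100 for the full control effect; nearly all actives have a fitted effect of over 60% in size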). The essentials:
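Luciferase read-out: ONE-Glo luminescence after 30 min at room temperature, following 16hr doxycycline induction at 37C, 5% CO2 of CHO cells with TET-inducible ROR and RORE-LUC reporter; decreased luminescence = reduced reporter activity.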

Assay [19] has as its target Bile acid receptor (Homo sapiens) (UniProt Q96RI1). Put plainly: qHTS assay for small molecule agonists of farnesoid X receptor signaling (AID 588527).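 Also: 0% = vehicle basal and 100% = reference agonist.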 To be noted: HEK293T FXR-UAS-bla, beta-lactamase ratio, 16 h; stronger effect = higher value. The essentials: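 Agonist-mode beta-lactamase reporter in GeneBLAzer FXR-UAS-bla HEK293T cells, titration up to 92 uM, 16 h exposure at 37 C, CCF4 fluorescence. Response scaled to DMSO (0%) and 100 uM chenodeoxycholic acid (100%), then Hill-fitted for EC50 and efficacy.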

For assay [20], the target named is Vitamin D3 receptor (Homo sapiens) (UniProt P11473). Kind of assay: qHTS assay for small molecule agonists of vitamin D receptor signaling (AID 588543).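 Also: 0% = DMSO basal and 100% = reference agonist control.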 The essentials: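 VDR-UAS-bla HEK293T cells, 2000/well, 2% charcoal-stripped FBS; compound titration 16 h at 37 C; CCF4 beta-lactamase ratio read. Normalized to 50 nM 1-alpha,25-dihydroxyvitamin D3 (100%) and DMSO; Hill fit gives EC50, efficacy.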
Vitamin D3 receptor (Homo sapiens), sequence (P11473 whole entry, looked up): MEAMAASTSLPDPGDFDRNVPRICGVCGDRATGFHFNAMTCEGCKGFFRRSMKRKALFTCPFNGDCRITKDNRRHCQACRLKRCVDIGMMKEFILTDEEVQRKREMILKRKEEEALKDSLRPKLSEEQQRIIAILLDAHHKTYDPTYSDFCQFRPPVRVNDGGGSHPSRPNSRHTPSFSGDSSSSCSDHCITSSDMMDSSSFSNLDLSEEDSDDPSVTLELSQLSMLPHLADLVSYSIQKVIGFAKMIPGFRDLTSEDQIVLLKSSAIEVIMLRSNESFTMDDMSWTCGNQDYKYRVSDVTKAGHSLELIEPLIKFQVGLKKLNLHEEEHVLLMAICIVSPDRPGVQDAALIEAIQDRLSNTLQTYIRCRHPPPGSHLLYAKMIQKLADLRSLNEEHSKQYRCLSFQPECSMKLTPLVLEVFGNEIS

Nuclear receptor ROR-gamma (Homo sapiens), sequence (P51449 whole entry, looked up): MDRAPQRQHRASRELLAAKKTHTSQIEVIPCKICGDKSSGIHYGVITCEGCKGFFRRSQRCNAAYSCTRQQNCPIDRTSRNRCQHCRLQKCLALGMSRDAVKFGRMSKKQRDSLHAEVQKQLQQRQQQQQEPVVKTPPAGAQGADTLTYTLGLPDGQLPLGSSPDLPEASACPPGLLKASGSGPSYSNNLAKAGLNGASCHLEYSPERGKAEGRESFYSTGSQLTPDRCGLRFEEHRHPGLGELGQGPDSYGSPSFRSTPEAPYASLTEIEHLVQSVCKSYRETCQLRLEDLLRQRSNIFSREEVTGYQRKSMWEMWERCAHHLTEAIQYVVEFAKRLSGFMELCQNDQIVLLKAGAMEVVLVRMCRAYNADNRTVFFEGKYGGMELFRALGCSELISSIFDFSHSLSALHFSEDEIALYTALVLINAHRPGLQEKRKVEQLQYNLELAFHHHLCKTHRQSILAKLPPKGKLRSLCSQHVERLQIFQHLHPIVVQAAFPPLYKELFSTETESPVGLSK
Bile acid receptor (Homo sapiens), sequence (Q96RI1 whole entry, looked up): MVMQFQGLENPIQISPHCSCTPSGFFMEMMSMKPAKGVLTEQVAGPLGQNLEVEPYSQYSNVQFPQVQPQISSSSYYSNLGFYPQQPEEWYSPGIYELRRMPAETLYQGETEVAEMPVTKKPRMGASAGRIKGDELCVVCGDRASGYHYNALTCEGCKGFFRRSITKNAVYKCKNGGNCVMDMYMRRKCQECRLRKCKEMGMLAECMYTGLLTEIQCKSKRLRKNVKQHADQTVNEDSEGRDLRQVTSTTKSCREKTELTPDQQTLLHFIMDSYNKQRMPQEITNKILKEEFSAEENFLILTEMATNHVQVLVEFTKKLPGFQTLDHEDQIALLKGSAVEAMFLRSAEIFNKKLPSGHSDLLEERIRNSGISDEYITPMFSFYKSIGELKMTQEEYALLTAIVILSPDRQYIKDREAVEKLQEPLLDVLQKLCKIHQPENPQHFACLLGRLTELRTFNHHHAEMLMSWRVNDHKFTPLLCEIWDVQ
Peroxisome proliferator-activated receptor delta (Homo sapiens), sequence (Q03181 whole entry, looked up): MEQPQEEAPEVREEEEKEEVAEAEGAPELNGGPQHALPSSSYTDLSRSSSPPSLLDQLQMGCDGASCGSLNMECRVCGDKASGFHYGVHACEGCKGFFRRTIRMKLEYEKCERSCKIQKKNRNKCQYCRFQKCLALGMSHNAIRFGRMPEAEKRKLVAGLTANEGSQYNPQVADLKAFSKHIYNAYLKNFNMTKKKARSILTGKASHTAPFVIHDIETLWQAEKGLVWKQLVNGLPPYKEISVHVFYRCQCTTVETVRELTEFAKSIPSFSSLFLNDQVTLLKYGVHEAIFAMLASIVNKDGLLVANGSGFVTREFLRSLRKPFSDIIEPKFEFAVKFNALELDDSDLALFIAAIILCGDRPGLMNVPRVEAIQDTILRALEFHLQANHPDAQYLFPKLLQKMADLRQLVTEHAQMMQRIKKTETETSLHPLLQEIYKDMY

On to `ClC(Cl)c1ccccc1`, for which the Potency entry in assay [1], in assay [2], in assay [9] and in assay [14] was “inactive” in each case. In addition, the activation was -0.105% (inactive) in assay [3], -0.312% (inactive) in assay [11] and -2.06% (inactive) in [13]. Also, the call in assay [4], in assay [5], in assay [7], in assay [8] and in assay [12] was inactive. Also, in assay [6], the max response was 17.7%. Also, the activity change % (negative = inhibition) in assay [10] was -1.09% (inactive).
On to `ClCCBr`, for which the Potency entry in assay [1], in [2], in assay [15], in assay [9], in assay [16] and in [17] was “inactive” in each case. Moreover, the Potency result in assay [18] and in [14] was “inactive” throughout. In addition, in assay [6], the max response was -34.3%. Moreover, the result in assay [7], in assay [8] and in [12] was inactive. The activity change % (negative = inhibition) in assay [10] is 0.0673% (inactive). In addition, the activation in [11] was 0.431% (inactive); in assay [13], 3.31% (inactive).
On to `CC(C)[C@]12CC(=O)[C@H](C)[C@H]1C2`, for which the Potency result in assay [1], in assay [15], in assay [18] and in assay [14] was “inactive” each time. In addition, the activation in [19] was -2.27% (inactive) and 5.04% (inactive); in assay [11], -0.354% (inactive) and -5.97% (inactive); in assay [13] it was -0.165% (inactive) and 1.56% (inactive). For the same molecule, the molecule was called inactive in assay [5], in assay [7], in assay [8], in assay [20] and in [12]. Further, the max response in assay [6] is 17.2% and -10.4%. For the same molecule, the activity change % (negative = inhibition) in assay [10] is -3.76% (inactive) and 6.48% (inactive).
Take `CCC(Cl)[N+](=O)[O-]` (stereo not drawn): the Potency entry in [2], in assay [15], in assay [9], in [17], in assay [18] and in assay [14] was “inactive” throughout. For the same molecule, the activation in assay [19] was -1.12% (inactive); in assay [3], -1.58% (inactive); in assay [11], 0.0697% (inactive); in assay [13], -0.0264% (inactive). Besides, the molecule was called inactive in assay [5], in [7], in assay [8], in assay [20] and in assay [12]. Moreover, in assay [6], the max response amounted to 2.58%.
Consider `ClC(Cl)C(Cl)Cl`, for which the Potency result in assay [1], in assay [2], in assay [9], in assay [16] and in assay [14] was “inactive” in each case. Besides, the activation was -2.53% (inactive) in assay [19], 1.52% (inactive) in [3], -0.991% (inactive) in assay [11] and -2.65% (inactive) in assay [13]. The molecule was called inactive in assay [4], in [8], in [20] and in assay [12]. In addition, in assay [10], the activity change % (negative = inhibition) was 0.5% (inactive).
As to `Oc1cccc(Cl)c1`, the Potency entry in assay [1], in [2], in assay [15], in assay [18] and in [14] was “inactive” throughout. In addition, the activation in assay [19] is 2.65% (inactive); in [3] it was -11.4% (inactive); in assay [11], -0.548% (inactive); in assay [13], -0.063% (inactive). Besides, the molecule was classed as inactive in assay [8], in assay [20] and in [12]. In addition, the activity change % (negative = inhibition) in [10] was 0.91% (inactive).
`CC(C)Br`: the Potency result in assay [1], in assay [2], in assay [15], in assay [9], in assay [17] and in assay [14] was “inactive” each time. For the same molecule, the values for the activation in assay [19] and in assay [13] were -0.0522% (inactive) and -0.85% (inactive), respectively. Moreover, the molecule was classed as inactive in assay [4], in assay [8], in assay [20] and in assay [12].
As for `C=COC(C)=O`, the Potency entry in assay [1], in assay [9], in assay [16], in [17] and in [14] was “inactive” in each case. The molecule was classed as inactive in assay [20] and in assay [12]. Moreover, in assay [10], the activity change % (negative = inhibition) was 0.373% (inactive). The activation in assay [11] was -0.411% (inactive).
Consider `O=[N+]([O-])c1ccc(Cl)c(Cl)c1Cl`, for which the activity change, negative = cytotoxicity in [1] was -117% (active). For the same molecule, the Potency result in [2], in assay [16] and in [14] was “inactive” in each case. In addition, the outcome in [5], in assay [7], in assay [8], in assay [20] and in assay [12] was inactive. Further, the max response in [6] was -19.7%. In assay [11], the activation was 0.972% (inactive).
